Data reported in the supplement of paper PMC10981050.
Several values for one entry are separate records, joined by “and”; a condition that tells them apart may be missing. Identical values can stand only once. Counter-ions that a name gives are not always drawn.

How the values were obtained:
Assay in all cases: cell viability relative to vehicle control; higher = less cytotoxic
Settings in all cases: 10 µM
K562 = test system: K562
Procedure, shortened: (§1)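 Screening covered the Selleck bioactive, kinase and epigenetic probe libraries, less identity-inconsistent compounds, on CRISPR-edited mutant clones and isogenic wild-type clones of four leukaemia lines. Cells, at 2000 per well in 50 µL medium, received a single 10 µM acoustically dispensed dose. After 48 h the supernatant was removed and CellTiter-Glo luminescence was read. Viability was analysed in Genedata Screener as percent of the on-plate vehicle control.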

MARIMO = test system: MARIMO
Procedure, shortened: as §1

MOLM14 = test system: MOLM14
Procedure, shortened: as §1

OCI-AML2 = test system: OCI-AML2
Procedure, shortened: as §1

| SMILES | cell viability (K562; SRSF2 genotype: SRSF2 P95H/wt) | cell viability (K562; SRSF2 genotype: SRSF2 wt/wt) | cell viability (MARIMO; SRSF2 genotype: SRSF2 P95H/wt) | cell viability (MARIMO; SRSF2 genotype: SRSF2 wt/wt) | cell viability (MOLM14; SRSF2 genotype: SRSF2 P95H/wt) | cell viability (MOLM14; SRSF2 genotype: SRSF2 wt/wt) | cell viability (OCI-AML2; SRSF2 genotype: P95H/wt) | cell viability (OCI-AML2; SRSF2 genotype: wt/wt) |
| --- | --- | --- | --- | --- | --- | --- | --- | --- |
| O=C(O)Cc1ccc(O)cc1 [4-Hydroxyphenylacetic acid] | 100% and 101% | 101% | 96.8% | 104% | 95.7% | 101% | 95.5% | 108% |
| Cc1ccc(Cl)c(Nc2ccccc2C(=O)O)c1Cl [Meclofenamate sodium] | 97.7% and 99.9% | 96.9% | 97.2% | 96.4% | 96.8% | 98.5% | 105% | 99.4% |
| Cc1nc(-c2cn3c(n2)-c2ccc(-c4cnn(C(C)(C)C(N)=O)c4)cc2OCC3)n(C(C)C)n1 | 74.5% and 79.4% | 72.8% | 45.2% | 42% | 32.3% | 40.1% | 8.91% | 22.8% |
| COc1cc2c(Oc3ccc4[nH]c(C)cc4c3F)ccnc2cc1OCC1(N)CC1 [Anlotinib (AL3818) dihydrochloride] | 19.7% and 32.9% | 24.9% | 5.61% | 5.93% | 9.28% | 3.53% | 17.5% | 17.3% |
| O=C(NCCCNc1nc(Nc2cccc(CN3CCOCC3)c2)ncc1C1CC1)C1CCC1 | 74.5% and 95.7% | 84.8% | 69.5% | 74.1% | 8.31% | 6.65% | 17.8% | 21.4% |
| Cc1cnc(Nc2ccc(OCCN3CCCC3)cc2)nc1Nc1cccc(S(=O)(=O)NC(C)(C)C)c1 | 1.46% and 2.3% | 2.29% | 6.76% | 10.9% | 0.67% | 0.58% | 0.71% | 1.39% |
| C[S+]([O-])c1ccc(-c2nc(-c3ccc(F)cc3)c(-c3ccncc3)[nH]2)cc1 (configuration not stated) | 96.3% and 94.8% | 88.4% | 110% | 113% | 109% | 99.9% | 109% | 102% |
| Fc1ccc2[nH]ccc2c1-c1nc(N2CCOCC2)c2sc(CN3CCN(CC4CC4)CC3)cc2n1 | 77.2% and 81.7% | 76.6% | 68.5% | 67.3% | 45.5% | 45.1% | 40.4% | 34.5% |
| Cc1cc(C)c(CN2CCc3c(Cl)cc(-c4c(C)noc4C)c(Cl)c3C2=O)c(=O)[nH]1 | 78.7% and 87.1% | 87.5% | 74.8% | 65.4% | 77.6% | 79.8% | 77.4% | 86.5% |
| COc1cc2c(NC3CCN(C(C)C)CC3)nc(C3CCCCC3)nc2cc1OCCCN1CCCC1 | 5.7% and 1.99% | 3.43% | 1.5% | 1.11% | 0.34% | 0.42% | 0.27% | 0.2% |
| OC[C@@H](O)[C@@H](O[C@H]1O[C@H](CO)[C@@H](O)[C@H](O)[C@H]1O)[C@H](O)[C@@H](O)CO [Maltitol] | 98.2% and 88.7% | 98.6% | 99.6% | 105% | 99.6% | 99.9% | 96.8% | 107% |
| CC(C)n1c(/C=C/C(O)CC(O)CC(=O)O)c(-c2ccc(F)cc2)c2ccccc21 (configuration not stated) [Fluvastatin sodium (Lescol)] | 80.8% and 90.5% | 69.6% | 45.5% | 46.6% | 77.7% | 89.3% | 36.8% | 46.5% |
| O=C(N[C@H](CO)[C@H](O)c1ccc([N+](=O)[O-])cc1)C(Cl)Cl [Chloramphenicol (Chloromycetin)] | 92.7% and 92% | 94.8% | 104% | 106% | 95.6% | 96.8% | 96% | 103% |
| O=C(O)CCCCC(CCSCc1ccccc1)SCc1ccccc1 (configuration not stated) | 106% and 104% | 100% | 99.6% | 111% | 100% | 103% | 94.6% | 112% |
| Nc1nc2[nH]cnc2c(=S)[nH]1 [Thioguanine] | 25.9% and 28.5% | 26.8% | 46.3% | 37.5% | 35.2% | 23% | 13.5% | 20.5% |
| CCOc1ccccc1OCCN[C@H](C)Cc1ccc(OC)c(S(N)(=O)=O)c1 [Tamsulosin hydrochloride] | 102% and 97.9% | 98.3% | 96.9% | 107% | 98.5% | 103% | 92.7% | 104% |
| COc1cc(OC)c2c(=O)[nH]c(-c3cc(C)c(OCCO)c(C)c3)nc2c1 | 81.8% and 87.1% | 87.5% | 80.1% | 71.1% | 77.8% | 81.3% | 79% | 86% |
| CCCCCCCCCCCC[N+](C)(C)CCOc1ccccc1 [Domiphen Bromide] | 7.02% and 4.79% | 5.16% | 0.45% | 0.55% | 0.35% | 0.39% | 0.4% | 0.43% |
| CCC/C=C1\OC(=O)C2=C1CCC=C2 [Ligustilide] | 84.1% and 83.7% | 85.5% | 60.9% | 65.6% | 52.7% | 49.4% | 64.8% | 63.9% |
